# LYPLA1 counter: LYPLA1 inhibitors, primary screen, counter-screen for PME1 inhibitor project, biochemical, fluorescence polarization, FP-Rh probe ABPP; Acyl-protein thioesterase 1 (Homo sapiens), O75608; 320,000 compounds, 0.16% hits; AID 2174, 2009; recombinant LYPLA1; inhibition, % at 5.9 µM;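 active means inhibition above the mean of all tested compounds plus 3 SD, set per campaign, cut at about 14% in these data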;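 further: inhibitors block serine hydrolase probe labeling of LYPLA1 so polarization falls; 0% = enzyme with DMSO and 100% = wells lacking LYPLA1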
# LYPLA2 inh: LYPLA2 inhibitors, primary screen, counter-screen for PME1 inhibitor project, biochemical, fluorescence polarization, FP-Rh probe ABPP; inhibition, % at 5.9 µM; 320,000 compounds, 0.38% hits; recombinant LYPLA2; AID 2177, 2009;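 active means inhibition above the screen-wide mean plus 3 SD, limit set per campaign, cut at about 26% in these data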;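 further: 0% = LYPLA2 with DMSO and 100% = wells lacking LYPLA2 enzyme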
# Target sequence (O95372 whole entry, looked up): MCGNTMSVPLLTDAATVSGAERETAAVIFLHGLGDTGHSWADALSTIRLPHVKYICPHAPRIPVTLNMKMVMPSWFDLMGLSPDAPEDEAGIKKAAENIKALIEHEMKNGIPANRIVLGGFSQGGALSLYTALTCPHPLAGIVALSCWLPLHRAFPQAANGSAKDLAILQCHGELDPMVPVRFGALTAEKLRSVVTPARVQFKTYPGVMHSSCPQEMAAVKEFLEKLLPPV
# PME-1 inh: PME-1 inhibitors via competitive probe labeling, primary screen, biochemical, fluorescence polarization, FP-Rh probe, HTS; Protein phosphatase methylesterase 1 (Homo sapiens), Q9Y570; recombinant PME-1; inhibition, % at 5.9 µM; 320,000 compounds, 0.53% hits; AID 2130, 2009;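 active means inhibition above the campaign mean of all compounds plus 3 SD, cut at about 26% in these data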;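 further: competitive labeling of PME-1 active site by serine hydrolase directed probe; 0% = PME-1 with DMSO and 100% = wells lacking PME-1 enzyme; inhibitors block probe labeling so polarization falls and inhibition rises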
# Target sequence (Q9Y570 whole entry, looked up): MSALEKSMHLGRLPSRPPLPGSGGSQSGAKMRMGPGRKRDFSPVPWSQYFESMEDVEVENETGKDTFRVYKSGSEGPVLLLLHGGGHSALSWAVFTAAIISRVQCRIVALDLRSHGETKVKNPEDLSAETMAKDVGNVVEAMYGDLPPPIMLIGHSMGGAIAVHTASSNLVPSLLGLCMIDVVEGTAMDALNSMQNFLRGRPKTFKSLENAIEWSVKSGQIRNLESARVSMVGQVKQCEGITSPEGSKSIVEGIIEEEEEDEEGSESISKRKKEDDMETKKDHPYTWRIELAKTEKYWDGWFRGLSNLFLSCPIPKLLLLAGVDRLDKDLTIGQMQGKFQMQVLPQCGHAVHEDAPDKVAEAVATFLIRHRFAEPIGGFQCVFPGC
# PAD4 FP inh: human PAD4 inhibitors, primary screen, biochemical, fluorescence polarization, 1536-well format; Protein-arginine deiminase type-4 (Homo sapiens), Q9UM07; recombinant PAD4, RCA probe fluorescence polarization; inhibition, % at 6.36 µM; 330,000 compounds, 0.41% hits; AID 485272, 2010;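 active means percent inhibition above a cutoff equal to the mean of all tested compounds plus 3 SD, cut at about 15% in these data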;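 further: 0% = PAD4 with RCA probe and DMSO and 100% = probe without PAD4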
# Fam108B counter: mouse Fam108B serine hydrolase inhibitors, primary screen, counter-screen for RBBP9 inhibitor project, biochemical, fluorescence polarization; recombinant Fam108B, FP-Rh probe fluorescence polarization; inhibition, % at 9.51 µM; 300,000 compounds, 0.33% hits;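 active means inhibition above the screen mean inhibition plus 3 SD, computed separately per campaign, cut at about 18% in these data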;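 further: inhibitors lower polarization as less probe binds the enzyme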
# GSTO1 counter: inhibitors of recombinant GSTO1, primary screen, counter-screen for RBBP9 inhibitor project, biochemical, fluorescence polarization; AID 1974, 2009; Glutathione S-transferase omega-1 (Homo sapiens), P78417; 300,000 compounds, 1.1% hits; activity-based probe fluorescence polarization; inhibition, % at 5.96 µM;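 active means inhibition above the campaign mean inhibition plus 3 SD, cut at about 35% in these data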;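 further: 0% = GSTO1-1 with DMSO and 100% = wells lacking GSTO1-1 enzyme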
# Fam108b confirm: mouse Fam108b serine hydrolase inhibitors, confirmation, counter-screen for RBBP9 inhibitor project, biochemical, fluorescence polarization, triplicate; shares compounds with Fam108B counter; recombinant Fam108b, FP-Rh probe fluorescence polarization; inhibition, % at 9.51 µM; 930 compounds, 44% hits;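 active means inhibition above a limit from the primary screen, the mean over all compounds plus 3 SD, cut at about 19% in these data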;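 further: 0% = median of active Fam108b wells and 100% = catalytically dead S170A mutant; inhibitors free the probe so polarization falls as inhibition rises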
# Fam108b inh: inhibition of mouse Fam108b by HTS hits, late-stage follow-up, biochemical, gel-based ABPP, soluble recombinant form | fluorophosphonate probe | AID 588649, 2011 | inhibition, % at 20 µM | 260 compounds, 44% hits | shares compounds with Fam108B counter; in the data active means inhibition above about 40%
# * hit, by the source's call; x = no result shown. Hits are enriched below; roughly 1.7% of the tested compounds scored in any of these assays.
SMILES,LYPLA1 counter,LYPLA2 inh,PME-1 inh,PAD4 FP inh,Fam108B counter,GSTO1 counter,Fam108b confirm,others
COc1ccc2cc(C3(C)NC(=O)N(CC(=O)NCCC4=CCCCC4)C3=O)ccc2c1 (centres undefined),-2,11,5,-1,-1,2,x,
CCSC1=NSC2=NC(=O)/C(=C\c3coc4ccccc4c3=O)C(=N)N12,-11,-12,-2,-20,43*,-44,47*,Fam108b inh=0
Cc1cccc2c(N=Nc3ccc(S(=O)(=O)Nc4cccc(Cl)c4)cc3[N+](=O)[O-])c(O)[nH]c12,-26,-22,32*,-1,36*,15,28*,
O=C(O)CCN1C(=O)S/C(=C\c2cccnc2)C1=O,-2,-3,-3,2,-1,1,x,
Cc1cc(-c2ccccc2C(=O)O)on1,1,3,0,5,1,-5,x,
Cc1cccc2cc3c(N)c(C(=O)Nc4ccc(N5CCOCC5)cc4)sc3nc12,-1,1,21,-22,20*,8,2,
O=C(c1cc(-c2ccc3c(c2)OCO3)on1)N1CCN(c2ccc(F)cc2)CC1,1,4,-4,-7,-3,1,x,
CC1CN(C(=O)CCC(=O)NCCCN2C(C)CCCC2C)c2ccccc2O1 (centres undefined),-2,-2,0,4,2,11,x,
C/C(=N\Nc1ccc(C(=O)O)cc1)c1ccc2c(c1)Nc1ccccc1S2,9,12,28*,0,30*,25,27*,
COc1ccc(NC(=O)c2cc(Cl)ccc2Cl)c([N+](=O)[O-])c1,-4,2,4,-5,1,-4,x,
COc1ccc(N2C(C)=CS/C2=C(/C#N)c2nnc(N3CCOCC3)n2-c2ccccc2)cc1,1,6,3,-1,0,0,x,
O=C(C1CCN(S(=O)(=O)c2cccnc2)CC1)N1CCN(c2ccccc2Cl)CC1,3,7,8,-1,1,7,x,
Cn1c(=O)c(Nc2ccc(O)cc2)c2c3c(cccc31)C(=O)c1ccccc1-2,6,10,36*,14,23*,24,22*,
O=C(Cn1cnc2ccccc2c1=O)c1ccccc1,1,8,6,-3,-4,2,x,
Cc1cccc2c(N=Nc3ccc(S(=O)(=O)Nc4ccc(Cl)cc4)cc3[N+](=O)[O-])c(O)[nH]c12,-9,-2,23,-6,20*,-41,-23,
CC1CN(C(=O)c2cccc(S(=O)(=O)N3CCN(c4ccccc4)CC3)c2)CC(C)O1 (centres undefined),0,1,-5,1,x,x,x,
Cn1c(SCc2cc([N+](=O)[O-])cc3c2OCOC3)nnc1-c1ccccn1,8,4,5,-5,0,2,x,
Nc1nn2c(-c3ccccc3)cc(=O)[nH]c2c1N=Nc1ccc(O)cc1,-7,-9,17,-11,21*,21,17,
CC(C)CSC1=NSC2=NC(=O)/C(=C\c3coc4ccccc4c3=O)C(=N)N12,6,0,22,-27,37*,-57,40*,Fam108b inh=15
CCOC(=O)c1cnc2c(ccc3ccccc32)c1NCCCN(C)C,-2,-3,5,4,-5,0,x,
COc1ccc(/C=C/C(=O)Nc2c(C(=O)O)[nH]c3ccccc23)cc1OC,-3,-10,12,-3,-2,3,x,
COc1cc(/C=C/c2sc3ccccc3[n+]2CCCS(=O)(=O)[O-])ccc1O,-290,-443,-466,2,-276,-117,x,
CCCC1Nc2ccc(C(=O)O)cc2C2C=CCC12 (centres undefined),-5,0,-22,6,25*,5,1,
CC1CCN(S(=O)(=O)c2ccc(C(=O)Nc3ccccc3-c3nc4ccccc4[nH]3)cc2)CC1,-27,-32,-46,7,29*,-26,71*,Fam108b inh=100*
CSC1=NSC2=NC(=O)/C(=C\c3coc4ccccc4c3=O)C(=N)N12,-8,-6,18,-10,31*,-31,54*,Fam108b inh=5
SMILES,LYPLA1 counter,LYPLA2 inh,PME-1 inh,PAD4 FP inh,Fam108B counter,GSTO1 counter,Fam108b confirm,others
CCOC(=O)C1=CC[C@@H](c2ccccc2Cl)N(S(=O)(=O)c2ccc(C)cc2)[C@H]1C(=O)OCC,0,7,1,-1,x,x,x,
O=C1Nc2ccc([N+](=O)[O-])cc2OC1CCN1CCN(Cc2ccccc2)CC1 (centres undefined),-1,15,-4,1,-1,6,x,
O=[N+]([O-])c1ccc2nc(-c3ccc(Cl)cc3)[nH]c2c1,-10,-12,-11,-1,20*,-8,6,
O=[N+]([O-])c1ccc(N/N=C/c2ccccc2O)cc1,-16,-7,45*,-3,47*,-14,30*,
O=C(CN1C(=O)S/C(=C\c2ccccc2)C1=O)NNC(=O)c1ccccc1O,-3,0,3,-1,3,3,x,
COc1ccc(NC(=S)NNc2ccc([N+](=O)[O-])cc2S(=O)(=O)Nc2ccc(C)cc2C)cc1,-10,-4,22,-3,32*,1,11,
COCCNC(=S)N=Nc1c(O)[nH]c2c(C)cc(C)cc12,4,9,-1,0,7,6,x,
Cc1cc(C)c(NC(=O)CN2C(=O)NC3(CCc4ccccc43)C2=O)c(Cl)c1 (centres undefined),x,x,x,-6,x,x,x,
CCOc1ncccc1C(=O)N(CC)CC(=O)NCc1ccc(Cl)cc1,1,2,2,1,-2,3,x,
Cc1csc(NC(=O)c2sc3nc(-c4cccs4)ccc3c2N)n1,-16,-12,45*,-2,31*,-24,7,
COc1ccc(Nc2nc(-c3ccccc3O)nc3ccccc23)cc1,-17,-4,17,-2,25*,-10,-20,
O=C(Nc1cccc(S(=O)(=O)C(F)F)c1)c1ccc(S(=O)(=O)N2CCOCC2)cc1,-5,-6,-1,-8,0,-7,x,
CC1CCCCN1S(=O)(=O)c1ccc(S(=O)(=O)NCCc2ccncc2)cc1 (centres undefined),-2,-3,0,-3,-3,4,x,
CCOc1ncccc1C(=O)OC(C)C(=O)NC(=O)NC1CCCCC1 (centres undefined),2,-5,-2,2,3,-4,x,
CC(C)c1ccc(C2c3[nH]c4ccccc4c3C[C@H]3C(=O)N(c4ccccc4C(=O)N4CCC[C@@H]4C(=O)O)C(=O)N23)cc1 (some centres undefined),4,3,0,0,-3,4,x,
Cc1ccc(N=C2C(=O)Nc3ccccc32)cc1,-4,-3,-4,0,-4,1,x,
COc1ccc(NC(=O)CC2C(=O)NCCN2C(=O)c2ccccc2)cc1 (centres undefined),1,0,-2,-4,2,-2,x,
CC(/C=N/NC(=O)CSc1ccccn1)=C\c1ccc(C(C)C)cc1,-3,20,-9,-1,-1,0,x,

# Compound activity: PubChem, The Scripps Research Institute Molecular Screening Center
